Results published in PubChem BioAssay AID1069 (NMMLSC, 2008).
The source made the active and inactive calls.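 How the source made its calls: active means high combined rank on largest and smallest cell-count-weighted shift across three tests, rank score above 45, floors 50 and 25 (some results past the limit were not filed as active); inactive means the rest.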

experiment: LNCaP granularity increase inducers, single-point recheck – cell-based, side scatter shift, flow cytometry, confirmation (AID 1069); conditions: LNCaP differentiation, 4 d, at 100 µM, stronger effect = higher value;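 further: LNCaP human prostate cancer cells in low-serum medium with charcoal-stripped FBS; percent of cells with raised granularity gated so DMSO controls show 10%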

SMILES | side scatter shift
O=C(COc1ccc2ccccc2c1)N1CCN(C2CCN(Cc3ccccc3)CC2)CC1 | 54.3% (inactive)
Cc1nc2ccccc2c(=O)n1-c1ccc(F)cc1 | 8.9% (inactive)
Cc1ccc(Cn2c(C)c3cnn(CC(=O)N4CCC5(CC4)OCCO5)c(=O)c3c2C)cc1 | 9.1% (inactive)
CCOc1ccc(C2SCC(=O)Nc3c2c(=O)[nH]n3C2CCCCCC2)cc1 (stereo not given) | 22.2% (inactive)
CCn1c(=O)cc(OCC(=O)N2CCN(Cc3ccc4c(c3)OCO4)CC2)c2ccccc21 | 0% (inactive)
CCn1c(=O)cc(OCC(=O)N2CCC3(CC2)OCCO3)c2ccccc21 | 6.7% (inactive)
C[C@H]1CCC/C=C/C2C[C@H](O)CC2[C@H](O)/C=C/C(=O)O1 (stereo not given in full) | 8.7% (inactive)
Clc1ccc(COC(Cn2ccnc2)c2ccc(Cl)cc2Cl)cc1 (stereo not given) | 18.2% (inactive)
Cc1cc(OCC(=O)O)c2c3c(c(=O)oc2c1)CCCC3 | 5.1% (inactive)
Cc1ccc2c(c1)[C@@H]1CN(C)CC[C@@H]1N2C(=O)Nc1cccc(C(F)(F)F)c1 | 23.1% (inactive)

same assay, conditions: LNCaP differentiation, 4 d, side scatter shift, at 10 µM, stronger effect = higher value

SMILES | side scatter shift [%]
O=C(COc1ccc2ccccc2c1)N1CCN(C2CCN(Cc3ccccc3)CC2)CC1 | 5.8
Cc1nc2ccccc2c(=O)n1-c1ccc(F)cc1 | 3.5
Cc1ccc(Cn2c(C)c3cnn(CC(=O)N4CCC5(CC4)OCCO5)c(=O)c3c2C)cc1 | 3.35
CCOc1ccc(C2SCC(=O)Nc3c2c(=O)[nH]n3C2CCCCCC2)cc1 (stereo not given) | 10.5
CCn1c(=O)cc(OCC(=O)N2CCN(Cc3ccc4c(c3)OCO4)CC2)c2ccccc21 | 3.6
CCn1c(=O)cc(OCC(=O)N2CCC3(CC2)OCCO3)c2ccccc21 | 1.7
C[C@H]1CCC/C=C/C2C[C@H](O)CC2[C@H](O)/C=C/C(=O)O1 (stereo not given in full) | 9.7
Clc1ccc(COC(Cn2ccnc2)c2ccc(Cl)cc2Cl)cc1 (stereo not given) | 2.85
Cc1cc(OCC(=O)O)c2c3c(c(=O)oc2c1)CCCC3 | 5.9
Cc1ccc2c(c1)[C@@H]1CN(C)CC[C@@H]1N2C(=O)Nc1cccc(C(F)(F)F)c1 | 10.6
